Hits are enriched below; roughly 0.42% of the tested compounds scored in any of these assays.
Pin1 inhibitor: blocks the human prolyl isomerase Pin1. AID 504891. Potency, µM (highest dose often 115 µM), for inactives: top-dose activity, negative = inhibition, usual class: inhibitors. 390,000 compounds, 0.009% hits. Pin1 FP peptide displacement, HiFluor488, 10 min. Q13526; active = well fitted inhibition curve with a large enough effect in the polarisation, with a control signal flat, not every such curve was filed as active; inconclusive = small, poorly fitted or top-dose-only effect, or effect the other way, or a change in a side signal; inactive = no such curve, though single readings can be large or run the other way; the % refers to the polarisation; also: % is scaled to controls: 0 for no effect and ±100 for the full control effect
B2AR arrestin: recruits beta-arrestin to the human beta2-adrenergic receptor; Potency, µM (highest dose often 46.1 µM), without a hit: top-dose activation, usual class: activators; AID 492947; beta-arrestin recruitment to beta2AR, cell-based reporter; 330,000 compounds, 0.02% hits;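 also: 0% = DMSO controls and full agonism = EC100 isoproterenol or metaproterenol; nearly all actives have a fitted effect of over 65% in size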
Chronic BCR inh: inhibitors of chronic active B-cell receptor signaling; ABC-DLBCL IkBa-CBG/CBR reporter, luminescence ratio, 4 h; Potency, µM (top dose mostly 46.1 µM), for the others: at the highest dose activity change, negative = inhibition, usual class: inhibitors; 340,000 compounds, 0.05% hits; AID 493014; active = well fitted inhibition curve with a large enough effect in the signal ratio, with a control signal flat, not every such curve was filed as active; inconclusive = small, poorly fitted or top-dose-only effect, or effect the other way, or a change in a side signal; the % refers to the signal ratio;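 also: plate controls were basal doxycycline-induced cells for no effect and cells given 10 µM MG132 for full effect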
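Compounds up to 46 uM were incubated four hours with TMD8 cells whose green CBG68 luciferase is fused to IkappaBalpha; red CBR luminescence normalised the signal, and concentration-effect curves were fitted to fusion, red and ratio data.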
Tb PFK inh-1: T. brucei PFK enzyme inhibition | O15648 | T. brucei PFK, ADP-Glo luminescence | Potency, µM (series often up to 57.5 µM), for inactives: at the top dose activity, negative = inhibition, usual class: inhibitors | 330,000 compounds, 0.17% hits;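 also: 0% = uninhibited 1x PFK enzyme wells and -100% = no-enzyme wells; nearly all actives have a fitted effect of over 60% in size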
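Luminescent ADP detection (ADP-Glo, two-step: ATP depletion then ADP-to-ATP conversion for luciferase) reported PFK activity after 45 min room-temperature reaction of 1.25 nM enzyme with 0.5 mM F6P and 0.1 mM ATP at pH 8.0.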
Tb PGK inh: T. brucei PGK inhibition. P07378. PGK/GAPDH coupled, Kinase-Glo luminescence, 60 min. Potency, µM (top dose mostly 57.5 µM), without a hit: top-dose activity change, negative = inhibition, most hits filed as inhibitors. 380,000 compounds, 0.043% hits. AID 602233; also: % is scaled to controls: 0 for no effect and ±100 for the full control effect; nearly all actives have a fitted effect of over 60% in size
Target sequence (P07378 whole entry, looked up): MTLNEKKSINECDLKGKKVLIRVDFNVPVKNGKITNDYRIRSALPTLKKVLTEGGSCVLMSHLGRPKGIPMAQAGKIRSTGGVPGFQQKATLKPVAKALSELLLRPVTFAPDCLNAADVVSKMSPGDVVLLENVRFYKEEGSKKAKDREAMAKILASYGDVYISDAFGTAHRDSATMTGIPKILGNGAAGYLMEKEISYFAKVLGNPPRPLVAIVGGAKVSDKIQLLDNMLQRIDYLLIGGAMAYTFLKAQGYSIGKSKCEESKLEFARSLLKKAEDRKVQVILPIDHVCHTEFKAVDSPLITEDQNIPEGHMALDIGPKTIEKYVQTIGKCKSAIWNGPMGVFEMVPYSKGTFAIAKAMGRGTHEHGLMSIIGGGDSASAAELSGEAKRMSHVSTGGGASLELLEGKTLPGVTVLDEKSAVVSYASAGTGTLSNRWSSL
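Recombinant glycosomal PGK reaction used 1,3-bisphosphoglycerate generated in-well by GAPDH (100nM final) in 100mM TEA pH 7.6, 5mM MgCl2, 0.01% Tween-20. After 60 minutes at room temperature, ATP was read by Kinase-Glo Plus luminescence end-point.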
GLS inhibitor: inhibitors of human glutaminase (GLS); GLS enzymatic activity, qHTS titration; O94925; Potency, µM (highest dose often 45.5 µM), for inactives: at the highest dose activity change, negative = inhibition, most hits filed as inhibitors; 410,000 compounds, 0.21% hits; AID 624170; also: % is scaled to controls: 0 for no effect and ±100 for the full control effect
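Read-out is an Amplex red fluorescence increase coupled through glutamate oxidase and HRP, measured before and after 30 min room-temperature incubation. hKGA is in 45 mM KH2PO4 (pH 8.2) with 0.02% Tween-20; glutamine added as 1mM solution.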
Tb PFK KinaseGlo: Tb phosphofructokinase inhibition, orthogonal luminescence; shares compounds with Tb PFK inh-1; Tb PFK enzyme, ATP depletion, Kinase-Glo Plus luminescence; Potency, µM (series often up to 57.5 µM), without a hit: top-dose inhibition; 1,100 compounds, 47% hits; calls by dose curve; also: nearly all actives have a fitted effect of over 60% in size
Tb PFK inh-2: T. brucei PFK enzyme inhibition, hit validation; purified T. brucei PFK, ADP-Glo luminescence, 45 min; Potency, µM (series often up to 57.5 µM), for the others: at the top dose activity change, negative = inhibition, actives largely listed as inhibitors; shares compounds with Tb PFK inh-1; 1,100 compounds, 41% hits; AID 504637;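 also: plate controls were full PFK enzyme control for no effect and no enzyme control for full effect; nearly all actives have a fitted effect of over 60% in size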
* = called active by the depositor; i = inactive; ? = inconclusive; nt = no result given. Unless noted, calls follow the shape of the dose curve; as a rule, active = well fitted curve in the direction sought with a large enough effect; inconclusive = small, poorly fitted or top-dose-only effect, or another doubt; inactive = no such curve, though single readings can be large; an effect the other way counts as inactive or inconclusive. Potency is read from the fitted curve at half-maximal effect.

SMILES	Pin1 inhibitor	B2AR arrestin	Chronic BCR inh	Tb PFK inh-1	Tb PGK inh	GLS inhibitor	Tb PFK KinaseGlo	Tb PFK inh-2
CCN(CC)c1ccc(SS(=O)(=O)O)cc1	-1%	0%	0%	19µM*	-3%	36%	11µM*	12µM*
CCC(C(N)=O)N1CCCC1=O (configuration not stated)	nt	nt	nt	nt	nt	-14%	nt	nt
CC1CN(C(=S)Nc2cccc(Cl)c2)CC(C)O1 (configuration not stated)	-9%	0%	?	-3%	-1%	11%	nt	nt
O=C(O)CCNC(=O)c1ccc(NC(=O)Cc2ccc(Cl)cc2)cc1	-5%	0%	-17%	?	-8%	7%	?	?
O=C(COC(=O)Cc1ccccc1)Nc1cc(S(=O)(=O)N2CCOCC2)ccc1N1CCCC1	1%	-1%	?	4%	-3%	16%	nt	nt
O=C(NNC(=O)c1ccc2nonc2c1)Nc1ccc(Cl)cc1	3%	0%	18%	15µM*	0%	11%	?	?
Cc1ccc(NC(=O)C2=C(c3ccccc3)S(=O)(=O)CCS2(=O)=O)cc1	-14%	0%	?	?	-7%	0%	-25%	?
COc1cc(CC(C)N)c(OC)cc1Br (configuration not stated)	nt	nt	nt	nt	nt	4%	nt	nt
NS(=O)(=O)c1cccc(NC(=O)Cc2ccc(Cl)c(Cl)c2)c1	-3%	0%	-25%	6µM*	-3%	-3%	3µM*	11µM*
CN(C)c1ccc(NC(=S)c2ccc3ccccc3n2)cc1	3%	?	?	?	-2%	-24%	9.5µM*	9.5µM*
COc1ccc(NC(=O)CCS(=O)(=O)c2ccc3c(c2)oc(=O)n3C)cc1OC	1%	0%	?	2%	-6%	2%	nt	nt
Cc1ccc(NNC(=O)Nc2ccc(Cl)cc2)nn1	-5%	-1%	?	24µM*	-2%	13%	24µM*	?
CN1CCN(c2ccc([N+](=O)[O-])c(Sc3ccccn3)c2)CC1	1%	-1%	?	0%	-5%	-8%	nt	nt
COc1cc(/C=N/NC(=O)CN2CCCCC2)ccc1OCc1ccccc1	0%	-1%	-5%	-5%	21%	6%	nt	nt
CN(C)c1ccc(Nc2ccc([N+](=O)[O-])cn2)cc1	2%	0%	?	-1%	-7%	5%	nt	nt
C/C(=N\NC(=O)c1ccc2ccccc2c1)c1cccs1	0%	0%	?	-3%	-7%	-3%	nt	nt
CCOC(=O)Cn1c(=N)n(CCOc2cccc(C)c2)c2ccccc21	2%	0%	-7%	13µM*	-3%	6%	11µM*	13µM*
Nn1c(SCC(=O)Nc2ccc(F)cc2F)nnc1-c1cccnc1	-1%	-2%	?	2%	-5%	0%	nt	nt

High-throughput results as filed in PubChem BioAssay.
